According to PubChem BioAssay (Tox21):
Inconclusive results are not listed. A call without a number means that no potency is given here. Calls of active or inactive are those of the source. Calls follow the shape of the dose curve; as a rule, active = well fitted cell-killing curve with a large enough effect in the repeat runs; inconclusive = weak or mixed curves, or effect the other way; inactive = flat fitted curve, though single readings scatter.

experiment: cAMP Responsive Elements (CRE) small molecule antagonists, cell-based qHTS assay: qHTS cell viability counter screen (AID 2060913); conditions: CRE-bla HEK293T viability, CellTiter-Glo luminescence, 5 h; series mostly up to 92.4 µM; also: nearly all actives have a fitted effect of over 40% in size
Procedure, shortened: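 Cytotoxicity counter screen multiplexed with the CRE-bla antagonist read: HEK293T cells in DMEM with dialyzed FBS and 25 mM HEPES were treated 3 hrs under 0.25 uM final NKH477, then viability measured by CellTiter-Glo luminescence.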

Q: Which Potency does the source give for c1ccc2c(c1)OCC(C1=NCCN1)O2 (configuration not stated) here?
A: inactive

Q: Which Potency does the source give for CCCN(CC)CC1COC2(CCC(C(C)(C)C)CC2)O1 (configuration not stated) here?
A: inactive

Q: For Nc1ccc(-c2ccccc2)cc1, which Potency is on record?
A: inactive

Q: Which Potency does the source give for CON(C)C(=O)Nc1ccc(Cl)cc1 here?
A: inactive

Q: Which Potency does the source give for O=P(OCC(Br)CBr)(OCC(Br)CBr)OCC(Br)CBr (configuration not stated) here?
A: inactive

Q: For C[C@]12CC[C@H]3[C@@H](CCC4=CC(=O)CC[C@@H]43)[C@@H]1CC[C@@H]2OC(=O)CCc1ccco1, which Potency is on record?
A: inactive

Q: Which Potency does the source give for NC1(c2ccccc2)CCCCC1 here?
A: inactive

Q: For O=C(CCl)CCl, which Potency is on record?
A: inactive

Q: For Oc1ccccc1Br, which Potency is on record?
A: inactive

Q: For Clc1ccc(C2(Cn3cncn3)CC(Br)CO2)c(Cl)c1 (configuration not stated), which Potency is on record?
A: inactive

Q: For ClCCOCCCl, which Potency is on record?
A: inactive

Q: With O=c1oc2ccccc2c(O)c1C1CCCc2ccccc21 (configuration not stated) as the compound, how does the Potency read?
A: inactive

Q: For COc1ccc(C(=O)N2CCCC2=O)cc1, which Potency is on record?
A: inactive

Q: For CC(C)(C#N)C(C)(C)C#N, which Potency is on record?
A: inactive

Q: With Clc1cccc(Cl)c1Cl as the compound, how does the Potency read?
A: inactive

Q: Which Potency does the source give for Cc1ncc(CNC(=O)N(CCCl)N=O)c(N)n1 here?
A: inactive

Q: For O=c1ccc(=O)[nH][nH]1, which Potency is on record?
A: inactive

Q: With Cn1[nH]nnc1=S as the compound, how does the Potency read?
A: inactive

Q: For O=NN1CCCCCCC1, which Potency is on record?
A: inactive

Q: Which Potency does the source give for COC[C@H](C)N(C(=O)CCl)c1c(C)csc1C here?
A: inactive

Q: Which Potency does the source give for CC1CC(=O)O1 (configuration not stated) here?
A: inactive

Q: For CCOC(=O)C(Cl)Cc1cc(-n2nc(C)n(C(F)F)c2=O)c(F)cc1Cl (configuration not stated), which Potency is on record?
A: inactive

Q: Which Potency does the source give for ClCBr here?
A: inactive

Q: For CCN(CC)C(=O)N[C@@H]1C=C2c3cccc4[nH]cc(c34)C[C@@H]2N(C)C1, which Potency is on record?
A: inactive

Q: With CC(C)C(Br)C(=O)NC(N)=O (configuration not stated) as the compound, how does the Potency read?
A: inactive

Q: With COC(N)=O as the compound, how does the Potency read?
A: inactive

Q: With O=c1c(C2CC(c3ccc(-c4ccc(Br)cc4)cc3)Cc3ccccc32)c(O)sc2ccccc12 (configuration not stated) as the compound, how does the Potency read?
A: inactive
